Pf Dd2 inh: inhibitors of Plasmodium falciparum Dd2 growth. 4.3% of 120,000 active. Potency, µM (doses to about 28.9 µM), most hits filed as inhibitors. P. falciparum Dd2 growth, SYBR Green, 72 h; active = well fitted inhibition curve with a large enough effect; also: nearly all actives have a fitted effect of over 65% in size
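Readout: SYBR Green fluorescence, 485 nm excitation, 535 nm emission, after ~16 h lysis at 37C. Before that, Dd2-infected red cells (2.5% hematocrit) grew 72 h with compound, 29 uM top final concentration.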
Of the large screens only hits and unclear results are named; the others gave an inactive call. Shown is part of a subset that was picked to be rich in hits.

Cc1ccc(-n2ncc3c(N4CCN(c5ccccc5)CC4)ncnc32)cc1C	none
CN(C)c1ccc(CN(C)C2CCc3ccccc32)cc1 (stereo not given)	none
Cc1ccc(CN2CC[C@H](c3nnc(-c4ccccc4)o3)C2)cc1	Pf Dd2 inh 10µM
CN(c1ccccc1)c1ccc2nnc(-c3cc(C(=O)NCc4ccncc4)ccn3)n2n1	none
CC(C)(C)OC(=O)N1CCC(c2c(C(=O)Nc3ccc4c(c3)OCCO4)cnn2-c2ccc(F)cc2)CC1	Pf Dd2 inh 7.9µM
CCC(C)S(=O)(=O)c1oc(-c2cccs2)nc1S(=O)(=O)c1ccccc1 (stereo not given)	Pf Dd2 inh 13µM
CCOc1ccc(CNC(=O)c2oc3c(c2C)-c2nn(Cc4cccc(Cl)c4)cc2CC3)cc1	Pf Dd2 inh 11.2µM
O=C1NCc2ccccc2CC12CCN(Cc1ccsc1)C2 (stereo not given)	none
O=C([C@H]1CCC[C@H](O)C1)N(CCc1ccc(Cl)cc1)Cc1cccnc1	none
CC(C)(C)OC(=O)N1CCC(c2c(C(=O)NCc3cccs3)cnn2-c2ccc(F)cc2F)CC1	Pf Dd2 inh 4µM
Cc1ccc(C(=O)N2CCC(n3cc(-c4nc(C)no4)nn3)C2)cc1 (stereo not given)	none
COc1ccc(-c2ccc3ncc(Nc4ccnc(N5CCOCC5)c4)n3n2)cc1OC	none
N#Cc1cccc(N2CCC3(CC(=O)NC3=O)C2)n1 (stereo not given)	none
O=C(Nc1ccccc1)c1cccc2c(=O)c3c([nH]c12)CCCC3	Pf Dd2 inh 4.5µM
O=C(NCC1CCN(c2cc(-c3ccc(F)cc3)[nH]n2)CC1)c1c[nH]c2ccccc12	none
Cc1cnc(CCNC(=O)NC(C)C)n1C1CC1	none
COc1ccc(OCC(=O)NCC(c2ccc(OC)cc2)N2CCCCC2)cc1 (stereo not given)	Pf Dd2 inh 8.9µM
c1cncc(-c2nc(CCNc3ncncn3)cs2)c1	none
O=C1C2CN(Cc3ccccc3Cl)CCC2OCCN1Cc1ccccc1 (stereo not given)	none
CNC(=O)[C@@H]1C[C@@H](n2cc(CNC(=O)Nc3cccc(Cl)c3)nn2)CN1	none
CCCCOc1ccc(CNC(=O)c2ccc(-c3nc(CN4CCc5ccccc54)c(C)o3)cc2)cc1	none
O=C1CCN(C(=O)C2CCN(C(=O)CN3CCCC3=O)CC2)CCCCCCN1	none
COc1ccc(/C=C/C(=O)Nc2ccc(C)cc2)cc1	none
Cc1cc(OC2CN([S+](=O)([O-])c3ccc(C(F)(F)F)cc3)C2)ccc1F	none
Cc1cc(=O)n(CC(=O)N2CCCC(C)(c3ccccc3)C2)nc1C (stereo not given)	none
O=C(O)CCC(=O)N1Cc2ccccc2CC2(CCCN(CCc3ccccc3)C2)C1 (stereo not given)	none
O=C(O)C1CCc2nc(N3CCN(C(=O)C4CCC4)CC3)sc2C1 (stereo not given)	none
CN(C)c1ccc(CN2CCC3(C2)C(=O)Nc2ccccc23)cc1 (stereo not given)	none
COc1ccc(OC)c(CN2CCOc3ccc(C(=O)NCc4ccc(C)cc4)cc3C2)c1	none
O=C(O)c1cccc(-c2cccc(C(F)(F)F)c2)c1	none
CN(CC(=O)N1CCN(Cc2ccccc2)CC(O)C1)C1CCCC1 (stereo not given)	Pf Dd2 inh 8.91µM
CCn1c(CN(C)C)nnc1C1CCN(C(=O)c2ccn(C(F)F)n2)CC1	none
COc1c(C)cccc1-c1nc(C2CCOC2)no1 (stereo not given)	none
CN(Cc1cnn(-c2ccc(F)cc2)c1)C(=O)c1cn(Cc2cccc3ccccc23)nn1	none
COC1CCC(C(=O)NCC2COc3ncncc3C(=O)N2Cc2ccccc2)CC1 (stereo not given)	none
CCCNC(=O)NC[C@@H]1C=C(C)[C@H](Cc2nc3nc(OC)ccc3[nH]2)C[C@H]1C(C)C	Pf Dd2 inh 10µM
COCCNc1ncc(-c2cccc(F)c2)c2c1OCC2	none
Cc1cnc(-c2ccccc2)n1CCNC(=O)NCc1ccccc1	none
CCCN1CCN(C(=O)Cn2c(-c3cccs3)cc3cc(F)ccc32)CC1	none
O=C(c1ccncc1)N1CC2CCC(C1)N2Cc1cccc(-c2ccc(F)cc2F)c1	none
O=C(CCC1N=C2c3ccccc3N=C(SCc3cccc(Cl)c3)N2C1=O)NCc1cccs1 (stereo not given)	none
Cc1ccc(C)c(NC(=O)C2CCN(c3ncnc4c3nc3n4CCCCC3)CC2)c1	none
COc1ccc(CN2C(=O)[C@@H]3C[C@@H](O)CN3C3(CN(C4CCCCC4)C3)C2=O)cc1	none
CCOC(=O)C1=C(C)N=C2SC=C(CC(=O)NC3CC3)N2C1c1ccccc1C (stereo not given)	none
CCC(C)NC(=O)C(NC(=O)c1ccc(OC)cc1)C1CCN(C(=O)CC(C)C)CC1 (stereo not given)	none
O=S(=O)(C1CC1)N1CCn2c(nnc2C2CCCN2)C1 (stereo not given)	none
COCC(=O)NC[C@H]1CCN(Cc2ccc3c(c2)CCO3)C[C@H]1N(C)C	none
Cc1nc(N2CCCC2)ncc1C(=O)NCc1cccc(Cl)c1	none
COCc1nc(-c2ccc(OC3CN(C(=O)c4ccc(OC)nc4)C3)cc2)no1	none
COc1ccccc1-c1nc(C(=O)N2CCOCC2)n2ccccc12	none
COc1ccc(-c2oc3ncn4nc(-c5ccccc5C)nc4c3c2-c2ccc(OC)cc2)cc1	none
CC(C)(C)CN1CCC2(CC1)CN[S+](=O)([O-])c1cccnc1O2	Pf Dd2 inh 8.9µM
O=C(CC1N=C2c3ccccc3N=C(SCc3cccc(F)c3)N2C1=O)NCc1cccs1 (stereo not given)	none
CCN(CC)CCCNC(=O)Cn1c(-c2cccs2)cc2cc(Cl)ccc21	Pf Dd2 inh 11µM
COc1ccc([C@H]2C[C@@H](O)[C@@H](O)[C@@H]2NC(=O)c2ccc(C(F)(F)F)cc2)cc1	none
O=C(C1=NOC2CN(C(=O)C3CC3)CC12)N1CCN(c2ncccn2)CC1 (stereo not given)	none
CCOC(=O)c1c(C)[nH]c(CCC(=O)NCCCN2CCN(c3ccc(F)cc3)CC2)c1C	none
Cc1cccc(-n2nc(-c3c(C)nc4scc(CC(=O)NC5CCCCC5)n4c3=O)cc2C)c1C	none
COc1ccc2[nH]c(C(=O)N3C[C@@H](Oc4ccccc4)C[C@H]3C(=O)N3CCOCC3)cc2c1	none
Cc1c(Cl)cccc1-n1ncc(C(=O)N2CCN(c3ncccn3)CC2)c1C1CCN(C(=O)OC(C)(C)C)CC1	none
CCCCCn1c(=N)n(CC(O)COc2cccc(C)c2)c2ccccc21 (stereo not given)	Pf Dd2 inh 1µM
COc1ccc(Br)cc1CNC(=O)c1cc2c(=O)n(C)c3ccccc3c2s1	none
CCC1CCCCN1S(=O)(=O)c1ccc(NC(=O)c2cc(=O)c3c(C)cc(C)cc3o2)cc1 (stereo not given)	none
Clc1ccc(-c2cnc([C@@H]3COCCN3C3CCC3)[nH]2)cc1	none
CC1Oc2ccc(NC(=O)Cc3ccc(F)cc3)cc2CN(Cc2ccc(Cl)cc2)C1=O (stereo not given)	Pf Dd2 inh 10µM
Cc1nc(CCC(=O)N2CCCC(CCc3c(F)cccc3F)C2)n[nH]1 (stereo not given)	none
Cc1ncsc1CN1CCCCCCNC(=O)[C@@H]2C[C@@H](C(=O)N3CCc4ccccc4C3)C[C@@H]21	Pf Dd2 inh 4.47µM
COc1ccc(-c2nc(C3CC3)nc3c2CN(C(=O)c2ccc(C(F)(F)F)cc2)CC3)cc1	none
CCc1noc(-c2nc(-c3cccc(F)c3)no2)n1	none
Cc1noc(C)c1[S+](=O)([O-])N1CCCC(c2nn(-c3ccc(F)cc3)c(=O)[nH]2)C1 (stereo not given)	none
O=C1NC2(CCN(Cc3cccnc3)CC2)COc2ccccc21	none
Cc1ccccc1S(=O)(=O)N1CCCC(CCC(=O)Nc2cccc(Cl)c2)C1 (stereo not given)	Pf Dd2 inh 13µM
CN(C)c1ccc2ncc(Nc3ccccc3)n2n1	none
CCc1c(C)c2ccc3c(c2oc1=O)CN(Cc1ccccc1)CO3	Pf Dd2 inh 1µM
CC(=O)N1CCc2nc(-c3ccc(Cl)cc3)nc(-c3ccccc3)c2C1	none

Screens (PubChem BioAssay)
